Compounds without any hit were thinned out: in the full panel of roughly 79,000, 15% have a hit. Values without a mark were called inactive. The source made the active and inactive calls. Rule as the data show it: active = growth inhibition above about 70%; inactive = the rest.
Assay: NCI Yeast Anticancer Drug Screen. Data for the mec2-1 strain (AID 157)
Conditions: S. cerevisiae mec2-1 strain, at 50.0 µM, hits give high values
Experimental: Growth inhibition of yeast strains with defined genetic alterations is measured as a screen for potential anti-cancer activity. Selected strains with alterations in DNA damage repair or cell cycle control were exposed to compounds and growth inhibition was measured relative to vehicle treated controls. The strain used in this assay is mec2-1

Compared with `O=C(CC(=O)c1ccc(Cl)s1)C(=O)NC1C2CC3CC(C2)CC1C3` (stereo not given), `CC(NC(=O)C(N)CC(=O)O)NC(=O)C1CCC1` (stereo not given) is lower in growth inhibition: 15.9% for the first, -48.1% for the second.

Going from `CCC(CC)=C(c1ccc(C)cc1)c1ccc(C)cc1` to `Cc1ccc(N=Nc2ccc(C)cc2NC(=S)Nc2ccccc2)cc1`, the growth inhibition rises from -12.7% to -0.95%.

Compared with `CC1=CC(=O)Nc2ccccc2S1`, `CCCCOC(=O)c1cc2ccccc2oc1=O` is lower in growth inhibition: 29.2% for the first, 9.9% for the second.

Going from `C[N+]1(C)C2Cc3ccccc3C1Cc1ccccc12` to `CCCCCCOC(=O)NC1c2ccccc2Oc2ccccc21`, the growth inhibition rises from -11.6% to 7.15%.

Compared with `c1ccc(C[n+]2cccc3ccccc32)cc1`, `Cc1cccc(NC(=O)/C=C/c2ccccc2)n1` is higher in growth inhibition: -29.6% for the first, -26.5% for the second.

Going from `CCOC(=O)c1c(NN)n[nH]c1C` to `Nc1nc(=O)[nH]c2n[nH]nc12`, the growth inhibition falls from 13.2% to -7.15%.

First: C=CCOCCC(OCC=C)OCC=C
Second: C=C(C)CCCC(C)C(O)C=O (stereo not given)
The growth inhibition of the first is higher: 7.75% for the first, 1.15% for the second.

First: CC[O-].CC[O-].O=C1c2ccccc2C(=O)c2c(O)ccc([O-])c21.O=C1c2ccccc2C(=O)c2c(O)ccc([O-])c21.[Ti+4]
Second: NS(=O)(=O)c1ccc(NC2=CC(=O)C(=O)c3ccccc32)cc1
The growth inhibition of the first is higher: 1.75% for the first, -5.6% for the second.

Compared with `Oc1cc(CN2COc3ccccc32)c(O)cc1CNC1CCCCC1`, `OCCN(/N=C\c1ccc2ccccc2c1)C1=NCCN1` is higher in growth inhibition: -4.95% for the first, 6.25% for the second.

Compared with `N#CCOc1ccc(/C=C/C(=O)c2ccc(Cl)cc2)cc1`, `COc1cc(/C=C\C(=O)c2cccc([N+](=O)[O-])c2)cc(OC)c1OC` is higher in growth inhibition: -53.6% for the first, 30.1% for the second.

First: O=C(Nc1cc(Cl)c(I)cc1Cl)C(F)(F)F
Second: COC(=O)C(=O)C(C(=O)C(=O)Nc1ccc(C)cc1C)c1nc2ccc(Cl)cc2[nH]c1=O (stereo not given)
The growth inhibition of the first is higher: 10.8% for the first, -21.6% for the second.

First: COc1ccc(Nc2cc(N)nc(N)n2)c(=S)[nH]1
Second: COC(=O)c1ccc(N(C)CC/C(CNc2nc(N)[nH]c(=O)c2[N+](=O)[O-])=N\NC(N)=O)cc1
The growth inhibition of the first is lower: -2.85% for the first, 10.6% for the second.

First: CCCC(O)c1ccccc1C (stereo not given)
Second: CC/C(=C/CO)c1ccccc1
The growth inhibition of the first is higher: 13.9% for the first, 5.65% for the second.

Compared with `CN(C)c1ccc(/C=C2\CCc3ccccc3C2=O)cc1Br`, `CCN(CC)CC(C)(C)C(O)c1ccc(OC)c2ccccc12` (stereo not given) is higher in growth inhibition: -12.1% for the first, 7.3% for the second.

Going from `CN(c1nc(=[N+](C)C)ss1)C1CCCCC1` to `Cc1ccc(C(=O)C[N+]2(C)CCOCC2)cc1`, the growth inhibition falls from 17.2% to -7.5%.

Compared with `COc1cc(/C=N/N=C(\N)NO)cc(OC)c1OC`, `CCSCC1(c2ccc(OC)cc2)NC(=O)NC1=O` (stereo not given) is lower in growth inhibition: 3.85% for the first, 2.65% for the second.

Going from `CCSC(C(O)C(O)C(O)C(O)CO)n1cnc2c(SC)ncnc21` (stereo not given) to `Cc1ccnc(SCC(=O)O)n1`, the growth inhibition rises from -15.3% to -1.9%.

Going from `Cc1cccc(CC(CC(=O)O)C(=O)O)c1` (stereo not given) to `CO/[N+]([O-])=C\C(=O)N/C=C/C(=O)O`, the growth inhibition falls from 9.45% to 5.85%.

First: COC1OC2COC(c3ccccc3)OC2C2C1N2C(=S)SC (stereo not given)
Second: CC(C)(CCCCC(C)(C)C1NC(=O)N1)C1NC(=O)N1
The growth inhibition of the first is higher: 1.7% for the first, -7.4% for the second.

`Cc1[nH]c(=O)[nH]c(=O)c1NC=O` gave a growth inhibition of -28.3%.

In the case of `CCc1ccc(NS(=O)(=O)c2ccc3ccccc3c2)cc1`, the growth inhibition was 97.5% (active).

From PubChem BioAssay (NCI)
